# The list is not random: actives were taken first. Their share in the collection is about 1.6%.
# ATG4B inhibitor: blocks human ATG4B protease cleavage of LC3 substrate | Q9Y4P1 | ATG4B cleavage of LC3-PLA2, NBD-HPC fluorescence, 1 h | 0.51% of 340,000 active | inhibition, % at 8.33 µM; in the data active means inhibition above about 40%
# GRK2 aptamer HTS: human GRK2 inhibition via aptamer displacement; inhibition of aptamer binding, % at 10 µM; bead flow cytometry, FAM-aptamer displacement from GRK2; P25098; 0.59% of 330,000 active;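 active means inhibition of aptamer binding above 40%, roughly 3 SD of noise, on plates passing a quality check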;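 further: median bead fluorescence of bound FAM aptamer so fluorescent compounds give negative values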
# Target sequence (P25098 whole entry, looked up): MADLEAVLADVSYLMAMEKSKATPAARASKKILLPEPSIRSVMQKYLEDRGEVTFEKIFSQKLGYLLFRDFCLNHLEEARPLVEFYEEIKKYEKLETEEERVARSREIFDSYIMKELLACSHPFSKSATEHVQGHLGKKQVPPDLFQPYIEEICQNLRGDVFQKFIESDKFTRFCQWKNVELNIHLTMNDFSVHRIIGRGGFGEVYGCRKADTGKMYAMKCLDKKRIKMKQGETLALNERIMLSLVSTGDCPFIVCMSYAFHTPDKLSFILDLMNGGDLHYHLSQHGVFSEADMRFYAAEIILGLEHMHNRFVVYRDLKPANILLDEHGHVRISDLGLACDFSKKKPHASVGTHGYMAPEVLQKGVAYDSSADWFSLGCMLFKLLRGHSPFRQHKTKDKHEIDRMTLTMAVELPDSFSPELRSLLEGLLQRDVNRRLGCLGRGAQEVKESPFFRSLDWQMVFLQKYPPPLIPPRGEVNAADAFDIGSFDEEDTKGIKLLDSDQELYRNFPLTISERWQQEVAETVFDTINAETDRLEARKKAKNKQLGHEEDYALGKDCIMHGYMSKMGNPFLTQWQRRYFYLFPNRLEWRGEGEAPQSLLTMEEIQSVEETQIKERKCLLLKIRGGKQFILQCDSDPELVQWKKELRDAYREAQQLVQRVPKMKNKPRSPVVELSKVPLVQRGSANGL
# Efflux pump mplx: inhibitors of Candida antifungal efflux pumps expressed in yeast; 0.44% of 330,000 active; S. cerevisiae Candida pump triplex, Nile Red efflux; inhibition, % at 10 µM;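 active means plate passing quality check with inhibition over a set limit, or well fluorescence over plate mean plus 4 SD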;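 further: Nile Red retained in pooled yeast measured as flow cytometry median fluorescence; 0% = buffer negative control and 100% = Enniatin B positive control; higher means more Nile Red kept so more efflux inhibition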
# CR mimetic SO: yeast age-related superoxide inhibition as caloric restriction mimetic. superoxide response (% of plate mean), % at 10 µM. S. cerevisiae aged cells, superoxide DHE fluorescence; active compounds read low. 0.18% of 330,000 active;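 active means superoxide response under a set limit, about three screen SD below normal, cut at about 65% in these data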;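 further: yeast aged for seven days with compound at 30 °C before DHE staining; 100% = average MFI of all compound-treated wells on the plate with controls excluded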
# Yeast cmpd fluor: flagged as fluorescent in efflux inhibitor counter-screen | shares compounds with Efflux pump mplx | S. cerevisiae AD/pABC3, compound fluorescence, flow cytometry | fluorescence ratio to DMSO, % at 10 µM | 4% of 1,700 active | AID 588517;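 active means fluorescence ratio to DMSO above its plate's cutoff, the plate mean ratio plus 5 SD, cut at about 210% in these data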;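 further: unstained yeast with no Nile Red so the signal is compound autofluorescence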
# Mdr1 pump inh: blocks the Candida albicans Mdr1 efflux pump in yeast; shares compounds with Efflux pump mplx; S. cerevisiae AD/CaMDR1, Nile Red efflux, flow cytometry; inhibition, % at 10 µM; 1% of 1,700 active; AID 588518; in the data active means inhibition above about 26%;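 further: 0% = DMSO vehicle and 100% = reference inhibitor; higher means more Nile Red retained so more efflux inhibition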
# Cdr2 pump inh: blocks the Candida albicans Cdr2 efflux pump in yeast | shares compounds with Efflux pump mplx | S. cerevisiae AD/CaCDR2, Nile Red retention, flow cytometry | Nile Red retention ratio vs DMSO, % at 10 µM | 4% of 1,700 active; in the data active means Nile Red retention ratio vs DMSO above about 190%;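 further: higher ratio means more blocking of Cdr2 efflux of the dye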
# Cdr1 pump inh: inhibitors of Candida albicans Cdr1 efflux pump | AID 588522 | shares compounds with Efflux pump mplx | 1% of 1,700 active | S. cerevisiae AD/CaCDR1, Nile Red efflux, flow cytometry | inhibition, % at 10 µM;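 active means inhibition above the screen-wide mean plus twice its standard deviation, cut at about 32% in these data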
# * hit, by the source's call; . = no result shown.
SMILES,ATG4B inhibitor,GRK2 aptamer HTS,Efflux pump mplx,CR mimetic SO,Yeast cmpd fluor,Mdr1 pump inh,Cdr2 pump inh,Cdr1 pump inh
COc1ccc(NC(=O)CCCOc2ccc(Cl)c(C)c2)cc1S(=O)(=O)N1CCOCC1,-19,4,0,94,.,.,.,.
Cc1ccc(C(C(=O)NC2CCCC2)N(C(=O)CCC(=O)Nc2cc(C)on2)c2ccccc2)cc1 (configuration not stated),0,0,0,95,110,0,123,0
S=C(NC1CC2CCC1C2)N1CCN(c2cccc(Cl)c2)CC1 (configuration not stated),-6,0,0,89,.,.,.,.
CCN1C/C(=C/c2ccc(N3CCOCC3)cc2)C(=O)/C(=C/c2ccc(N3CCOCC3)cc2)C1,-12,0,0,111,.,.,.,.
Cc1noc(C)c1CSc1nc2sc(C)c(C)c2c(=O)n1-c1ccccc1,9,4,0,102,.,.,.,.
COc1ccc(C(C(=O)NCC2CCCO2)N(C(=O)CNC(=O)c2cccs2)c2ccccc2C)cc1OC (configuration not stated),-7,2,0,99,.,.,.,.
COc1ccc(C(=O)NCC2(c3ccc(OC)c(OC)c3)CCCC2)c(OC)c1,-5,0,0,113,.,.,.,.
COc1ccc(S(=O)(=O)N(C)C[C@H]2Oc3c(NC(=O)NC4CCCCC4)cccc3C(=O)N([C@H](C)CO)C[C@@H]2C)cc1,-15,0,131*,97,127,28*,97,17
COc1ccc(CCNC(=O)C2CCN(S(=O)(=O)N3CCC4(CC3)OCCO4)CC2)cc1OC,0,6,1.3*,79,103,0,105,0
CCn1c(/C=C/c2c[nH]c3ccccc23)nc2ccccc2c1=O,23,0,0,99,.,.,.,.
CCOc1ccccc1/C=C/c1onc(C)c1S(=O)(=O)N1CCC(C(=O)N(CC)CC)CC1,-1,2,0.2*,114,106,0,108,0
CCc1ccc(-c2cc3c(=O)n(CC(=O)NCCN4CCCCC4C)nc(C)n3n2)cc1 (configuration not stated),6,0,1.0*,93,108,0,104,0
O=C(NCCC1=CCCCC1)C1CCC(CNc2nc(=S)[nH]c3ccccc23)CC1 (configuration not stated),0,1,1.1*,101,115,0,108,0
COc1ccc(OC)c2sc(N3CCc4ccccc4C3)nc12,22,0,0,84,.,.,.,.
O=C(NC(Cc1ccccc1)C(=O)O)c1ccc(S(=O)(=O)N2CCCCC2)cc1 (configuration not stated),-8,0,6.7*,99,114,0,103,0
Fc1ccccc1CN1CCCN(C(=S)Nc2cccc(Cl)c2)C1,-4,1,0,101,.,.,.,.
Cc1c(NC(C)c2ccccc2O)c(=O)n(-c2ccccc2)n1C (configuration not stated),-3,0,8.2*,122,106,0,89,0
COc1cccc(CNC(=O)CCS(=O)(=O)c2ccc3c(c2)NC(=O)C(C)S3)c1 (configuration not stated),-11,20,0,86,.,.,.,.
CCOCc1nnc(NC(=O)COc2ccc3c(c2)OCO3)s1,1,3,1.7*,105,107,0,98,0
CC1CCN(C(=O)c2ccc(S(=O)(=O)Cc3ccccc3F)c([N+](=O)[O-])c2)CC1,1,0,5.8*,118,111,0,102,0
O=C(N=C1N=C2C=CC=CN2Cc2ccccc21)c1ccc(S(=O)(=O)N2CCOCC2)cc1,-6,4,0,100,.,.,.,.
COc1ccc(CCNC(=O)C2=CCN(S(=O)(=O)c3ccc(F)cc3)CC2)cc1OC,-2,3,0.4*,98,117,0,108,0
Cc1cccc(CNC(=O)C2CCC(=O)N(C3CC3)C2)c1 (configuration not stated),-13,0,0,91,.,.,.,.
O=C(On1c(-c2ccccc2)nc2ccccc2c1=O)c1ccco1,22,0,0,84,.,.,.,.
CC(=O)N1c2c(cc(Br)cc2S(=O)(=O)N2CCCCC2)CC1C (configuration not stated),-5,1,0,113,.,.,.,.
SMILES,ATG4B inhibitor,GRK2 aptamer HTS,Efflux pump mplx,CR mimetic SO,Yeast cmpd fluor,Mdr1 pump inh,Cdr2 pump inh,Cdr1 pump inh
CCC(=O)NC(c1ccco1)c1cc(Cl)c2cccnc2c1O (configuration not stated),-5,1,3.0*,93,92,0,109,0
CC(C)Cc1nnc(NC(=O)CSc2nc(-c3ccccc3)cc(=O)[nH]2)s1,-11,1,0,111,.,.,.,.
CC(C)OC(=O)c1cc(C(=O)c2cc(Br)ccc2O)coc1=N,3,1,0,119,.,.,.,.
NC(=O)C1(N2CCCCC2)CCN(C(=S)Nc2ccc(S(N)(=O)=O)cc2)CC1,-6,0,0,106,.,.,.,.
Cc1nn(Cc2ccc(F)cc2)c(C)c1NC(=O)CCCn1nc([N+](=O)[O-])cc1C,-10,0,0,88,.,.,.,.
CCOc1ccc(C(=O)NCC(C)CN(C)C)cc1OCC (configuration not stated),-1,0,0,101,.,.,.,.
COc1ccc(Cl)cc1C(=O)n1nc(C)cc1C,-5,0,0,101,.,.,.,.
COc1ccc(/C=c2\sc3nc(=O)c(C)nn3c2=O)c(OC)c1,4,0,0,102,.,.,.,.
O=C(CCC1CCCC1)NCCS(=O)(=O)N1CCN(c2ccccc2)CC1,-15,0,0,90,.,.,.,.
COC(=O)c1ccc(CN2CCC(Oc3ccc(C(=O)N4CCCCC4)cc3)CC2)cc1,10,0,0,92,.,.,.,.
CC(=O)Nc1ccc(C(=O)N/N=C/c2ccc(F)cc2)cc1,3,0,0.6*,73,95,0,103,0
COc1ccc(S(=O)(=O)N2CCOCC2)cc1NC(=O)COC(=O)C1CC2CCCC(C1)C2=O (configuration not stated),-6,6,0,96,.,.,.,.
O=C(N1CCOCC1)N1CCN(S(=O)(=O)c2cccc([N+](=O)[O-])c2)CC1,-1,1,1.8*,110,104,0,96,0
COc1ccc(NC(=O)CSc2nnc(-c3cccc(O)c3)o2)cc1,6,0,0,97,.,.,.,.
CC(=O)Nc1ccc(C(=O)OCC(=O)c2ccc(F)cc2)cc1,-6,2,32*,91,97,0,106,0
CC1Cc2ccccc2N1S(=O)(=O)c1cccc(C(=O)N2CCN(c3ncccn3)CC2)c1 (configuration not stated),-17,0,0.9*,98,106,0,103,0
COc1ccc(NC(=O)C2Cc3ccccc3O/C2=N\O)cc1 (configuration not stated),-3,5,0,102,.,.,.,.
